Records with an inconclusive call do not appear. The source made the active and inactive calls. Calls come from the whole dose curve; as a rule, active = well fitted curve in the direction sought with a large enough effect; inconclusive = small, poorly fitted or top-dose-only effect, or another doubt; inactive = no such curve, though single readings can be large; an effect the other way counts as inactive or inconclusive.

A short description of experiment [1]: Primary qHTS for inhibitors of La Crosse Virus (LACV) - induced cell death in SH-SY5Y cells (AID 1508616). Note: potency is the fitted concentration of half-maximal effect. An outline of the steps:
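SH-SY5Y, 6000 cells/well; cpd via pin tool in DMSO; LACV 0.01 MOI; 6 d 37C 5% CO2; ATPLite, 5 min RT; luminescence normalized to ±virus DMSO controls.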
Background: In qHTS, concentration-response curves come from the screen itself.

In experiment [2] the target is Calcium and integrin-binding protein 1 (Homo sapiens) (UniProt Q99828). In words: Validation qHTS for Identification of Calcium Integrin Binding protein 1 (CIB1) Competitor (AID 1508618). A digest of the protocol:
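Fluorescence polarization with 1 uM CIB1-GST and 100 nM FITC-alphaIIb peptide in HEPES pH 7.4, NaCl, 5 mM CaCl2, Tween20. Compounds at up to 114 uM final, preincubated with protein 15 min; read after 15 min more at RT.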

Experiment [3] is described as follows: Primary qHTS for small molecule stabilizers of the endoplasmic reticulum resident proteome: Secreted ER Calcium Modulated Protein (SERCaMP) assay (AID 1508630). An outline of the steps:
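The SH-SY5Y reporter protocol was run at 3 concentrations up to 38.3 uM (primary) or 11 concentrations (follow-up): 16 h compound, 100 nM thapsigargin for 4 h, then extracellular luciferase luminescence.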

Experiment [4] deals with Papain (Carica papaya) (UniProt P00784). As to the kind of experiment: Primary qHTS assay for inhibitors of the protease papain (AID 1645873).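 Note: papain turnover of Z-FR-AMC read as the AMC fluorescence gain over 10 min.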 Note: potency is the fitted concentration of half-maximal effect.
Papain (Carica papaya), sequence (P00784 whole entry, looked up): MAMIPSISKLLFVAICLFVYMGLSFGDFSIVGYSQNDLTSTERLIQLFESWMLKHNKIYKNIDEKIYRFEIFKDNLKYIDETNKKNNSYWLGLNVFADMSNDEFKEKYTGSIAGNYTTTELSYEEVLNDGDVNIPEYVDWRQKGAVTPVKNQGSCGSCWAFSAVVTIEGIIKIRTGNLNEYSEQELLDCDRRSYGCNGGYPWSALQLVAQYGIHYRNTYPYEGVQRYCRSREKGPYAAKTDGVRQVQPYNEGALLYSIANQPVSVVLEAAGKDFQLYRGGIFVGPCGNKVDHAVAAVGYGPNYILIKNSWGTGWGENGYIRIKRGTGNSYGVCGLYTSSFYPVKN
Experiment [5] can be described thus: Counterscreen qHTS for small molecule stabilizers of the endoplasmic reticulum resident proteome: GLuc-NoTag assay (AID 1508627).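 Note: SH-SY5Y cells given compound then 100 nM thapsigargin to empty ER calcium; series mostly up to about 76 µM.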 A digest of the protocol: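 Counterscreen line: SH-SY5Y-GLuc-NoTag cells, treated with compound 19 hr before a 4 hr, 100 nM thapsigargin calcium depletion. Secreted Gaussia luciferase in the medium was measured by luminescence after coelenterazine was added (0.07x final), with cells unlysed.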
In general terms: The purpose of a counterscreen is to sort out artefacts and off-target activity.

Calcium and integrin-binding protein 1 (Homo sapiens), sequence (Q99828 whole entry, looked up): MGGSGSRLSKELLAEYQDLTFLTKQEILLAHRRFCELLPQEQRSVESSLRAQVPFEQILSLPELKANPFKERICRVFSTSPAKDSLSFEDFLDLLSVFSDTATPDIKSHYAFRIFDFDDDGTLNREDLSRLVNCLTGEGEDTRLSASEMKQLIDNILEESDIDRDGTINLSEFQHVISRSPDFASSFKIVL

Consider `CCOC(=O)c1ncn2c1[C@@H]1CCCN1C(=O)c1cc(OC)ccc1-2`, for which the Potency entry in experiment [1], in experiment [2] and in experiment [4] was “inactive” in each case. Further, the outcome in experiment [3] was inactive.

As to `N=C(N)c1ccc(CS(=O)(=O)F)cc1`, the Potency result in experiment [1], in experiment [2] and in experiment [4] was “inactive” each time. For the same compound, in experiment [3], the outcome was inactive.

Regarding `NC(N)=NOCC[C@H](N)C(=O)O`, the Potency result in experiment [1], in experiment [2] and in experiment [4] was “inactive” throughout. In experiment [3], the outcome was inactive.

Consider `CP(=O)(O)C1=CCNCC1`, for which the Potency result in experiment [1], in experiment [2] and in experiment [4] was “inactive” throughout. In experiment [3], the outcome was inactive.

Consider `COc1ccc2c(c1O)-c1cccc3c1[C@@H](C2)N(C)CC3`, for which the Potency entry in experiment [1], in experiment [2] and in experiment [4] was “inactive” in each case. For the same compound, in experiment [3], the result was inactive.

On to `CC(N)[C@H](O)c1ccc(O)c(O)c1` (stereo partly specified), for which the Potency entry in experiment [1], in experiment [2] and in experiment [4] was “inactive” each time. Further, the outcome in experiment [3] was inactive.

For the compound `CCCCCCCCCCCCCC(=O)O[C@@H]1[C@@H](C)[C@@]2(O)[C@@H](C=C(CO)C[C@@]3(O)C(=O)C(C)=C[C@@H]23)C2C(C)(C)[C@@]21OC(C)=O` (stereo partly specified), the Potency entry in experiment [1], in experiment [2] and in experiment [4] was “inactive” in each case. For the same compound, the outcome in experiment [3] was inactive.

As to `CO[C@H]1CC=C2CCN3CCC4=C(CC(=O)OC4)[C@]23C1`, the Potency entry in experiment [1], in experiment [2] and in experiment [4] was “inactive” throughout. For the same compound, the result in experiment [3] was inactive.

In the case of `C[C@H](Cc1ccc2c(c1)OC(C(=O)O)(C(=O)O)O2)NC[C@H](O)c1cccc(Cl)c1`, the Potency entry in experiment [1], in experiment [2] and in experiment [4] was “inactive” throughout. Besides, the result in experiment [3] was inactive.

On to `CN1CCC(c2c[nH]c3ccc(O)cc23)CC1`, for which the Potency entry in experiment [1], in experiment [2] and in experiment [4] was “inactive” throughout. Besides, the outcome in experiment [3] was inactive.

With `COc1ccc(CNC(=O)/C=C/c2ccc3[nH]cc(CCN(C)C)c3c2)cc1`, the Potency entry in experiment [1], in experiment [2] and in experiment [4] was “inactive” in each case. The result in experiment [3] was inactive.

For `Cc1sc2ccccc2c1CC1=NCCN1`, the Potency result in experiment [1] and in experiment [2] was “inactive” each time. Besides, in experiment [3], the result was inactive. For the same compound, the Potency in experiment [4] was 28.2 µM (active).

Consider `NC(=O)c1cc(N2CC2)c([N+](=O)[O-])cc1[N+](=O)[O-]`, for which the Potency entry in experiment [1], in experiment [2] and in experiment [4] was “inactive” throughout. Besides, in experiment [3], the outcome was inactive.

As to `Cc1o[nH]c(=O)c1CC(N)C(=O)O` (stereo unspecified), the Potency result in experiment [1], in experiment [2] and in experiment [4] was “inactive” in each case. Also, the outcome in experiment [3] was inactive.

As to `Cc1c2ccncc2c(C)c2c1[nH]c1ccccc12`, the Potency in experiment [1] is 1.58 µM (active). For the same compound, the Potency result in experiment [2] and in experiment [4] was “inactive” throughout. The result in experiment [3] was inactive.

With `O=C1CC[C@@]2(O)C3Cc4ccc(O)c5c4C2(CCN3CC2CC2)[C@H]1O5` (stereo partly specified), the Potency result in experiment [1], in experiment [2] and in experiment [4] was “inactive” throughout. Moreover, the result in experiment [3] was inactive.

As for `Cc1cc([C@@H]2CCCN2C)on1`, the Potency result in experiment [1], in experiment [2] and in experiment [4] was “inactive” throughout. Moreover, in experiment [3], the outcome was inactive.

For `Cc1[nH]c2ccc(O)cc2c1CCN`, the Potency result in experiment [1], in experiment [2] and in experiment [4] was “inactive” throughout. In experiment [3], the result was inactive.

`CCCN1CCC[C@@H](c2cccc(O)c2)C1`: the Potency result in experiment [1], in experiment [2] and in experiment [4] was “inactive” each time. Moreover, the outcome in experiment [3] was inactive.

On to `OCc1cnc[nH]1`, for which the Potency result in experiment [1], in experiment [2] and in experiment [4] was “inactive” in each case. In addition, the result in experiment [3] was inactive.

`O=C1C=CC(=O)C=C1`: the Potency result in experiment [1], in experiment [2] and in experiment [4] was “inactive” each time. The outcome in experiment [3] was inactive.

Regarding `CC(N)c1cccc(Cl)c1Cl` (stereo unspecified), the Potency result in experiment [1], in experiment [2] and in experiment [4] was “inactive” in each case. The outcome in experiment [3] was inactive.

For the compound `NC(=O)c1ccc(OCC(O)CN2CC=C(c3ccc(F)cc3)CC2)cc1` (stereo unspecified), the Potency result in experiment [1], in experiment [2] and in experiment [4] was “inactive” each time. The result in experiment [3] was inactive.

On to `OC1CCCCC1N1CCC(c2ccccc2)CC1` (stereo unspecified), for which the Potency entry in experiment [1], in experiment [2] and in experiment [4] was “inactive” each time. Besides, the result in experiment [3] was inactive.

`C[N+](C)(C)CC#CCN1CCCC1=O`: the Potency result in experiment [1], in experiment [2] and in experiment [4] was “inactive” each time. Further, the outcome in experiment [3] was inactive.

Regarding `COC(=O)N1CCN(C(=O)Cc2ccc(Cl)c(Cl)c2)C(CN2CCCC2)C1` (stereo unspecified), the Potency entry in experiment [1], in experiment [2] and in experiment [4] was “inactive” throughout. For the same compound, in experiment [3], the result was inactive.

Consider `CN1CC[C@@]2(C)c3cc(O)ccc3N(C)C12` (stereo partly specified), for which the Potency entry in experiment [1], in experiment [2] and in experiment [4] was “inactive” in each case. Moreover, the outcome in experiment [3] was inactive.

In the case of `Oc1ccc2c3c1O[C@H]1c4oc5ccccc5c4C[C@@]4(O)C(C2)N(CC2CC2)CCC314` (stereo partly specified), the Potency entry in experiment [1], in experiment [2] and in experiment [4] was “inactive” in each case. Besides, the outcome in experiment [3] was inactive.

For the compound `NC(C(=O)O)c1cc(=O)[nH]o1` (stereo unspecified), the Potency entry in experiment [1], in experiment [2] and in experiment [4] was “inactive” throughout. For the same compound, the result in experiment [3] was inactive.

For the compound `C[N+]1(C)CCc2cc3c(cc2[C@H]1[C@@H]1OC(=O)c2c1ccc1c2OCO1)OCO3`, the Potency result in experiment [1], in experiment [2] and in experiment [4] was “inactive” in each case.

In the case of `C[N+]1(C)CCN(c2ccccc2)CC1`, the Potency entry in experiment [1], in experiment [2] and in experiment [4] was “inactive” in each case. For the same compound, the outcome in experiment [3] was inactive.

`CC(N)Cc1c[nH]c2ccc(OCc3cccs3)cc12` (stereo unspecified): the Potency result in experiment [1], in experiment [2] and in experiment [4] was “inactive” in each case.

On to `CC(Cc1ccc(OCC(=O)O)cc1)NCC(O)c1cccc(Cl)c1` (stereo unspecified), for which the Potency entry in experiment [1], in experiment [2] and in experiment [4] was “inactive” each time. The result in experiment [3] was inactive.

`O=C(O)c1cc[c]([Hg][Cl])cc1`: the Potency result in experiment [1] is “inactive”. In addition, the call in experiment [5] and in experiment [3] was inactive.

Consider `CCCN(CCC)CCc1ccc(O)c(O)c1`, for which the Potency result in experiment [1], in experiment [2] and in experiment [4] was “inactive” in each case.

These data come from PubChem BioAssay (NCATS).
